The full list was thinned out, with hits kept by preference.
Cruzain inh noDet – inhibitors of Trypanosoma cruzi cruzain without detergent. 200,000 compounds, 2.3% hits. Potency, µM, for inactives: max response, negative = inhibition, hits mostly inhibitors. purified cruzain, Z-FR-AMC fluorescence, no detergent. AID 1476;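 also: plate controls were enzyme without inhibitor for no effect and buffer without enzyme for full effect; nearly all actives have a fitted effect of over 40% in size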
Target sequence (P25779 123-467 limits assumed): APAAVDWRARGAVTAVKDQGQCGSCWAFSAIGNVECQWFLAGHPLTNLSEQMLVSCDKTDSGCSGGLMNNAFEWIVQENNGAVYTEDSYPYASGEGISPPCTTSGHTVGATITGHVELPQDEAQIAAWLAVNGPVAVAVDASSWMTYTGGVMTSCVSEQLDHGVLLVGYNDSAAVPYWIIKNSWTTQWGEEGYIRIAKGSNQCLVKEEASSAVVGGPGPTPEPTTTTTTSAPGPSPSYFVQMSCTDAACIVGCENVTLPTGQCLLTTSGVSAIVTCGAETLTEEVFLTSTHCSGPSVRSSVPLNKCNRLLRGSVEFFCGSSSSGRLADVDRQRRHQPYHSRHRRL
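Purified cruzain at 1.5 nM, pre-incubated 15 min with compound at room temperature in 100 mM sodium acetate pH 5.5, 5 mM DTT, 0.00005% Triton X-100. Reaction started with 2 uM Z-FR-AMC; AMC fluorescence increase over 60 s gives rate.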
NS1 inh – inhibitors of influenza NS1 protein function | Potency, µM (top dose mostly 46.1 µM), for the others: top-dose activity, positive = more growth | 270,000 compounds, 0.4% hits | AID 2326; calls by dose curve; also: actives are rising curves; nearly all actives have a fitted effect of over 50% in size
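Read-out: OD600 growth recovery of NS1-expressing budding yeast. Cells grown overnight at 30C in -URA glucose medium, washed, resuspended and diluted 1:100 in 2% galactose assay medium, pH 6.0. Same strain lacking NS1 served as positive control.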
Cruzain inh Det – inhibitors of Trypanosoma cruzi cruzain with detergent; AID 1478; purified cruzain, Z-FR-AMC fluorescence, 0.01% Triton; Potency, µM, for the others: max response, negative = inhibition, hits mostly inhibitors; 200,000 compounds, 0.43% hits;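 also: plate controls were neutral wells for no effect and buffer without enzyme for full effect; nearly all actives have a fitted effect of over 40% in size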
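Detergent-containing arm of a paired screen for aggregation-based inhibition: 0.01% Triton X-100 present. Cruzain at 1.5 nM cleaved 2 uM Z-FR-AMC at pH 5.5 with 5 mM DTT; AMC fluorescence gain over 60 s measured activity.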
* = called active by the depositor; ? = inconclusive; · = not tested or not shown. Unless noted, calls follow the shape of the dose curve; as a rule, active = well fitted curve in the direction sought with a large enough effect; inconclusive = small, poorly fitted or top-dose-only effect, or another doubt; inactive = no such curve, though single readings can be large; an effect the other way counts as inactive or inconclusive. Potency is read from the fitted curve at half-maximal effect.

SMILES	Cruzain inh noDet	NS1 inh	Cruzain inh Det
CCN1/C(=C2\SC(=S)N(Cc3ccccc3)C2=O)Sc2ccccc21	10µM*	2.9%	-7.8%
COc1ccc(-c2nc3cncnc3n(-c3ccccc3)c2=O)cc1	-14.2%	·	4.6%
Cc1c(/C=N/NC(=O)c2ccccc2O)c2ccccn2c1C(=O)c1ccc(F)cc1	25.1µM*	?	-11.9%
COc1ccc2[nH]cc(CCNc3ncnc4ccc(-c5cccnc5)cc34)c2c1	-13.8%	·	-3.7%
COc1ccccc1NC(=O)CSc1nc(-c2ccc(C(C)(C)C)cc2)c(C#N)c(=O)[nH]1	?	·	25.1µM*
O=C(Nc1nccs1)C1CCCN1S(=O)(=O)c1ccc(Cl)cc1 (configuration not stated)	1.5%	2.7%	2.7%
CCc1ccc2c(c1)c(=O)c(S(=O)(=O)c1ccc(F)cc1)cn2CC(=O)Nc1ccc(C)cc1C	-10.4%	·	-0.9%
Cc1ccccc1C(=O)Nc1nnc(SCc2cc(=O)c3c(C)ccc(C)c3[nH]2)s1	-5.8%	·	6.9%
CCOc1cccc(CC(=O)N2CCc3c([nH]c4ccccc34)C2c2ccc(Cl)cc2)c1OCC (configuration not stated)	20µM*	·	2.6%
O=C(Cn1c2ccccc2c(=O)c2ccccc21)N/N=C/c1cc([N+](=O)[O-])ccc1N1CCCCC1	10µM*	6.5%	0.1%
Cc1cccc(C)c1-n1c(C)cc(/C=N/NC(N)=S)c1C	?	-48.3%	-16.3%
Cc1ccc(-c2nc(NC(=O)CSc3cc(C)c4ccccc4n3)ns2)cc1	?	3.5%	-1.6%
CN(C)C(=O)c1ccc(NC(=O)COc2cccc(Oc3ccccc3)c2)cc1	·	-2.4%	·
CCCOc1ccc(NC(=O)CC2C(=O)N(c3ccc(OC)cc3)C(=O)N2CCc2ccncc2)cc1 (configuration not stated)	28.9%	·	-5.6%
CCOC(=O)c1c(NC(=O)c2cc3n(n2)C(C(F)(F)F)CC(c2ccccc2)N3)sc(C)c1C (configuration not stated)	15.8µM*	4.2%	-2.1%
CN(CCOc1ccc(-c2ccn(S(=O)(=O)c3cccc4ccccc34)n2)cc1)c1ccccn1	25.1µM*	24.0%	-0.7%
O=C1[C@@H]2Cc3c([nH]c4ccccc34)[C@@H](c3ccccc3)N2C(=O)[C@@H]2Cc3c([nH]c4ccccc34)[C@@H](c3ccccc3)N12	10µM*	?	6.0%
Cc1ccc2c(c1)NC(c1cccnc1)=NC(c1ccc(F)cc1)=N2	4.6%	·	-3.7%
CCOC(=O)c1noc2ncnc(N3CCC(C)CC3)c12	-3.8%	·	-3.7%
C[C@@H]1CC=C[C@H]2[C@H]1C(=O)N(Cc1ccccc1)[C@H]2c1ccc(-c2ccc(F)cc2)cc1F	·	-12.8%	·
Cc1c(/C=N/NC(=O)c2cccnc2)c2ccccn2c1C(=O)c1ccc(F)cc1	?	10.0%	-9.6%
Cc1ccc(C2=N/C(=C\c3c(C)nn(-c4ccccc4)c3N3CCCC3)C(=O)O2)cc1	1.58µM*	9.5%	1µM*
Cc1ccccc1NC(=S)/C(=C(\[O-])c1ccc(C)c([N+](=O)[O-])c1)[n+]1ccccc1	-21.9%	-4.4%	-19.8%
Cc1ccc(C(=O)Oc2coc(CSc3nnc(NC(=O)c4cccs4)s3)cc2=O)cc1	25.1µM*	6.4%	-1.2%
Cc1ccc(-n2c(=O)c3c(cnn3C)n(CC(=O)Nc3ccc(C)cc3C)c2=O)cc1	26.1%	·	-0.7%
SMILES	Cruzain inh noDet	NS1 inh	Cruzain inh Det
Cc1cccc(-c2nc3nc(C)cc(NCc4ccccc4Cl)n3n2)c1	9.2%	·	-6.0%
Cc1cc(C)cc(Oc2coc3cc(OCC(=O)NC4CCCCC4)ccc3c2=O)c1	5.2%	·	-1.1%
COc1cccc(Cn2c(=O)n(-c3cc(C)cc(C)c3)c(=O)c3oc4ccccc4c32)c1	-8.5%	·	-1.5%
CCOc1ccc(S(=O)(=O)Nc2cc(SCC(=O)O)c(O)c3ccccc23)cc1	·	-103.1%	·
FC(F)(F)c1cc(CN2CCCC3(CCNCC3)C2)cc(C(F)(F)F)c1	4.7%	·	1.9%
C=CC(C)(O)CC1[C@@]2(C)CCCC(C)(C)C2CC[C@]1(C)O (some centres not stated)	?	·	-4.9%
CC(C)(Oc1ccc(-c2cccc3ccccc23)cc1)C(=O)O	0.4%	-11.8%	-3.6%
Cc1ccc(S(=O)(=O)N(C)c2ccc(OCC(=O)Nc3nc(-c4ccccc4)cs3)cc2)cc1	7.94µM*	32.1%	-1.2%
CCN(Cc1nc(-c2cccc(C)c2)no1)S(=O)(=O)c1ccc(C)cc1	-3.4%	·	-5.4%
O=C(NC(=S)Nc1nc(-c2ccccc2)cs1)c1cccs1	?	-14.9%	-4.0%
COc1cccc(-c2ccc3c(N)c(C(=O)c4ccc(Cl)cc4)sc3n2)c1	7.94µM*	·	-5.1%
COc1ccc(C2CC(c3ccccc3OC(C)=O)=NN2C(=O)/C=C/c2ccccc2)cc1 (configuration not stated)	-20.4%	18.9%	-6.1%
Cc1ccccc1C(=O)Nc1ccc(-c2nc3ccc(C(=O)c4ccccc4)cc3[nH]2)cc1	12.6µM*	-13.2%	-1.9%
CC1=C2C(=O)[C@@H]3[C@@H](CC=C4C[C@@H](O)CC[C@@]43C)[C@H]2CC[C@@]12O[C@H]1C[C@H](C)CN[C@H]1[C@@H]2C	-3.8%	-12.7%	-4.7%
COc1ccc2c(c1)CCc1c(C(=O)Nc3c(C)nn(Cc4ccc(Cl)cc4)c3C)noc1-2	2.0%	·	-5.4%
Cc1nn(-c2ccccc2)c(N2CCCC2)c1/C=C1\N=C(c2ccc(F)cc2)OC1=O	0.316µM*	27.9%	0.398µM*
Cc1ccc(S(=O)(=O)c2cn(CC(=O)Nc3ccc(C)c(Cl)c3)c3ccc(C)cc3c2=O)cc1	?	·	-3.2%
CN1C(=O)/C(=C\c2cc(N=Nc3ccccc3)ccc2O)SC1=S	25.1µM*	-3.1%	-2.1%
O=[N+]([O-])c1ccc(N2CCN(S(=O)(=O)c3ccccc3)CC2)cc1NCC1CCCO1 (configuration not stated)	12.0%	13.5%	-4.2%
CS(=O)(=O)Oc1ccccc1/C=C1/N=C(c2ccc(F)cc2)OC1=O	15.8µM*	8.3%	14.1µM*
COc1ccc2[nH]cc(CCNc3ncnc4ccc(-c5ccc6c(c5)OCO6)cc34)c2c1	31.6µM*	·	-0.3%
NC(=O)NC(=O)CC1S/C(=N/N=C/c2ccccc2)NC1=O (configuration not stated)	·	12.5%	·
CCCCCc1ccc(-c2ccc(OC)cc2)nc1	·	-7.8%	·
Cc1ccc(N(CC(=O)N/N=C/c2ccc(OC3CSC3)cc2)S(=O)(=O)c2ccccc2)cc1	?	13.1%	-0.8%
COc1cc(NC(=O)NS(=O)(=O)c2ccc(C)cc2)cc(OC)c1	-0.7%	1µM*	9.4%
SMILES	Cruzain inh noDet	NS1 inh	Cruzain inh Det
NC(=O)C[C@@H](N)c1nn[nH]n1	7.7%	0.9%	8.9%
COc1ccc(CNC(=O)CN(C)c2nn3c(=O)cc(C)nc3s2)cc1	-4.2%	·	-0.8%
C/C(N)=C(/C#N)C(=O)CSc1ccccc1F	·	5.1%	·
CCOc1cc(C(=O)Nc2ccc(-c3nc4ccccc4s3)cc2Cl)cc(OCC)c1OCC	-4.8%	·	0.6%
COc1cc(CNC(=O)CSCc2nc3cccnc3n2C2CCCCC2)cc(OC)c1OC	4.1%	·	-1.3%
COCCNC(=O)CN1C(=O)CCn2nc(-c3cn(C)c4ccccc34)cc21	-11.1%	·	-1.0%
O=C(CSc1ccc(C(F)(F)F)cc1[N+](=O)[O-])Nc1ccc2ccccc2c1	12.6µM*	-5.8%	-3.7%
CCc1ccc(NC(=O)c2cc3c(=O)n(Cc4cccs4)ccc3nc2C)cc1	?	·	0.6%
COc1cccc(C2C(C(=O)Nc3ccccc3OC)=C(C)Nc3nc4ccccc4n32)c1 (configuration not stated)	0.0%	·	-8.4%
Cc1cc(/C=N/NC(=O)Cn2c3ccccc3c(=O)c3ccccc32)c(C)n1-c1ccccc1	15.8µM*	24.7%	-3.6%
NC(=O)c1cc(-c2ccccc2)nc(Oc2ccccc2)n1	-14.3%	-9.3%	-2.9%

Bioassay records: PubChem, National Center for Advancing Translational Sciences (NCATS)
